Source: PubChem BioAssay (NCI)
This is part of a sample that, as a whole, favours compounds with a hit. Of some 83,000 tested, about 20% had one in any assay.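 Step 1: grow cells in 96-well plates. Step 2: add test compound at a single concentration. Step 3: incubate 48 h. Step 4: record percent growth.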 Calls of active or inactive are those of the source. How the source made its calls: active means growth percent below 10; inactive means the rest.

Assays:
Assay in all cases: NCI-60 one-dose screen, 48 h (100 = growth as untreated, 0 = no growth, -100 = all killed)
Details in all cases: 10 µM unless noted
NCI-H23 lung = system: NCI-H23 lung
NCI-H322M lung = system: NCI-H322M lung
HOP-62 NSCLC = system: HOP-62 NSCLC
NCI-H460 lung = system: NCI-H460 lung
HOP-92 NSCLC = system: HOP-92 NSCLC
NCI-H522 lung = system: NCI-H522 lung
786-0 renal = system: 786-0 renal
COLO 205 colon = system: COLO 205 colon
DU-145 prostate = system: DU-145 prostate
K-562 leukemia = system: K-562 leukemia
MALME-3M melanoma = system: MALME-3M melanoma
MDA-MB-231 breast = system: MDA-MB-231 breast
RXF 393 renal = system: RXF 393 renal
SF-268 CNS = system: SF-268 CNS
SF-295 CNS = system: SF-295 CNS
SF-539 CNS = system: SF-539 CNS
UACC-257 melanoma = system: UACC-257 melanoma
M14 melanoma = system: M14 melanoma
HCT-15 colon = system: HCT-15 colon

Measured: growth

C[n+]1c2ccccc2nc2ccc(NCCO)cc21
inactive: NCI-H23 lung 90.6% | NCI-H322M lung 88.8% | HOP-62 NSCLC 98.1% | NCI-H460 lung 86.8% | HOP-92 NSCLC 30.9% | NCI-H522 lung 92.2% | 786-0 renal 80.8% | COLO 205 colon 68.8% | DU-145 prostate 97.2% | K-562 leukemia 68.2% | MALME-3M melanoma 101% | MDA-MB-231 breast 77.2% | RXF 393 renal 83.2% | SF-268 CNS 63.7% | SF-295 CNS 98.5% | SF-539 CNS 90.8% | UACC-257 melanoma 99.2% | M14 melanoma 92.8% | HCT-15 colon 93.8%

CCOC(=O)c1cc2c(n1Cc1ccccc1)-c1oncc1CCC2
inactive: NCI-H23 lung 88.3% | NCI-H322M lung 107% | HOP-62 NSCLC 77.9% | NCI-H460 lung 97.3% | HOP-92 NSCLC 86.3% | NCI-H522 lung 61.4% | 786-0 renal 102% | DU-145 prostate 114% | K-562 leukemia 24.1% | MALME-3M melanoma 39.2% | MDA-MB-231 breast 74.4% | RXF 393 renal 84.6% | SF-268 CNS 88.7% | SF-295 CNS 98.2% | SF-539 CNS 83.3% | UACC-257 melanoma 82.5% | M14 melanoma 68% | HCT-15 colon 45.7%

COc1ccc(C(=O)C2CC2c2ccc(Cl)cc2)cc1 (stereo unspecified)
inactive: NCI-H23 lung 95.1% | NCI-H322M lung 82.7% | HOP-62 NSCLC 115% | NCI-H460 lung 94.2% | HOP-92 NSCLC 92.7% | NCI-H522 lung 68.2% | 786-0 renal 89% | COLO 205 colon 106% | DU-145 prostate 97.5% | K-562 leukemia 76.1% | MALME-3M melanoma 94.8% | MDA-MB-231 breast 86.4% | RXF 393 renal 95.5% | SF-268 CNS 78.8% | SF-295 CNS 141% | SF-539 CNS 98.6% | UACC-257 melanoma 94.2% | M14 melanoma 92% | HCT-15 colon 97.9%

O=NN(Cc1cccnc1)C(=O)NC1CCCCC1
inactive: NCI-H23 lung 111% | NCI-H322M lung 106% | HOP-62 NSCLC 107% | NCI-H460 lung 109% | HOP-92 NSCLC 82.3% | NCI-H522 lung 90.5% | 786-0 renal 108% | COLO 205 colon 111% | DU-145 prostate 116% | K-562 leukemia 101% | MALME-3M melanoma 102% | MDA-MB-231 breast 127% | RXF 393 renal 102% | SF-268 CNS 106% | SF-295 CNS 80.7% | SF-539 CNS 96.2% | UACC-257 melanoma 92.5% | M14 melanoma 107% | HCT-15 colon 108%

CCN(CC)c1cc(C)c2cc(NC(=O)c3cccc(OC)c3)ccc2n1
inactive: NCI-H23 lung 85% | NCI-H322M lung 109% | HOP-62 NSCLC 107% | NCI-H460 lung 57.1% | HOP-92 NSCLC 29.1% | NCI-H522 lung 93.4% | 786-0 renal 70% | COLO 205 colon 89.7% | DU-145 prostate 92.9% | K-562 leukemia 13.4% | MALME-3M melanoma 82.5% | MDA-MB-231 breast 55.5% | RXF 393 renal 51.3% | SF-268 CNS 63.2% | SF-539 CNS 77.3% | UACC-257 melanoma 105% | M14 melanoma 77.3% | HCT-15 colon 61.4%

COCCN(C(=O)Cc1cccs1)C(C(=O)NCc1ccc(OC)cc1)c1ccc(C(C)C)cc1 (stereo unspecified)
active: HOP-92 NSCLC -3.71%
inactive: NCI-H23 lung 86.4% | NCI-H322M lung 92.2% | HOP-62 NSCLC 97.8% | NCI-H460 lung 78.2% | NCI-H522 lung 80.7% | 786-0 renal 95% | COLO 205 colon 104% | DU-145 prostate 63.5% | K-562 leukemia 77% | MALME-3M melanoma 72.2% | MDA-MB-231 breast 71.4% | RXF 393 renal 88.5% | SF-268 CNS 57.8% | SF-295 CNS 84.3% | SF-539 CNS 93.3% | UACC-257 melanoma 122% | M14 melanoma 106% | HCT-15 colon 95.7%

COc1ccc(/C(C#N)=C/c2nc3c(N4CCOCC4)nc(Cl)nc3n2C)cc1OC
active: NCI-H460 lung -15.2% | HOP-92 NSCLC -12.2% | NCI-H522 lung -28.4% | 786-0 renal -61.5% | DU-145 prostate 8.07% | K-562 leukemia 0.867% | MDA-MB-231 breast 9.29% | RXF 393 renal -67.5% | SF-295 CNS -6.46% | SF-539 CNS -26.5% | M14 melanoma -49.1% | HCT-15 colon -40.8%
inactive: NCI-H23 lung 24% | NCI-H322M lung 29.9% | HOP-62 NSCLC 25.3% | MALME-3M melanoma 32.7% | SF-268 CNS 14.5% | UACC-257 melanoma 16.2%

COc1nc2c(c(=O)n1C)N=C1c3ccccc3C(=O)C1C(c1ccccc1)N2 (stereo unspecified)
inactive: NCI-H23 lung 94.1% | NCI-H322M lung 104% | HOP-62 NSCLC 86.9% | NCI-H460 lung 103% | HOP-92 NSCLC 89.2% | NCI-H522 lung 102% | 786-0 renal 84.7% | COLO 205 colon 106% | DU-145 prostate 94.6% | K-562 leukemia 74.8% | MALME-3M melanoma 83.2% | MDA-MB-231 breast 89.2% | SF-268 CNS 85.3% | SF-539 CNS 93.7% | UACC-257 melanoma 96.7% | M14 melanoma 82.9% | HCT-15 colon 90.5%

COc1cc(NC(=O)CCSc2nc3ccccc3c(=O)n2Cc2ccccc2)cc(OC)c1OC
inactive: NCI-H23 lung 89.7% | NCI-H322M lung 75.8% | HOP-62 NSCLC 92.8% | NCI-H460 lung 94.6% | HOP-92 NSCLC 54.5% | 786-0 renal 83.4% | COLO 205 colon 118% | DU-145 prostate 97.5% | K-562 leukemia 81.2% | MALME-3M melanoma 82% | MDA-MB-231 breast 64.9% | RXF 393 renal 92.3% | SF-268 CNS 81.9% | SF-295 CNS 75.3% | SF-539 CNS 72.9% | UACC-257 melanoma 89.5% | M14 melanoma 94.7% | HCT-15 colon 92.5%
active: NCI-H522 lung 4.12%
